Results from PubChem BioAssay (EPA / NIEHS).
The source made the active and inactive calls. Rule for the calls: active = hit-call score of the fitted dose curve at least 0.9, where 1 is the maximum; inactive = score below 0.9.

What was measured:
[1] = read-out: Cyclin D1 (CCND1), CCND1 (gene 595); experiment: LTEA_HepaRG_CCND1: Life Technologies and Expression Analysis (LTEA) Assay for Cyclin D1 (CCND1) using HepaRG (AID 2283451); details: mRNA level, 48 h; actives raise or lower the signal;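 for AC50: differentiated human HepaRG liver cells in serum-free induction medium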
In short: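 Expression of CCND1 was quantified by qRT-PCR on Fluidigm arrays using ACTB, GAPDH and POLR2A as reference genes. HepaRG cultures, plated 48 h beforehand, were dosed for 48 h at up to 100 uM (half-log, 8 points) in 0.5% DMSO.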

[2] = read-out: catalase (CAT), CAT (gene 847); experiment: LTEA_HepaRG_CAT: Life Technologies and Expression Analysis (LTEA) Assay for catalase (CAT) using HepaRG (AID 2283452); details: mRNA level, 48 h; actives raise or lower the signal
In short: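 Expression of CAT was quantified by TaqMan qRT-PCR with ACTB/GAPDH/POLR2A normalization after 48 h chemical exposure of HepaRG. Eight-point half-log series, top 100 uM, in 0.5% DMSO; gain or loss fitted against vehicle.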

[3] = read-out: flavin-containing dimethylaniline monooxygenases 3 (FMO3), FMO3 (gene 2328); experiment: LTEA_HepaRG_FMO3: Life Technologies and Expression Analysis (LTEA) Assay for flavin-containing dimethylaniline monooxygenases 3 (FMO3) using HepaRG (AID 2283453); details: mRNA level, 48 h; actives raise or lower the signal;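 for AC50: differentiated human HepaRG liver cells in serum-free induction medium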
In short: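 FMO3 transcript quantified by TaqMan qRT-PCR against three housekeeping genes after 48 h chemical exposure of HepaRG cells. Eight-point half-log series, top 100 uM, 0.5% DMSO vehicle; phenobarbital 1mM induction control; up- or down-regulation fitted.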

[4] = read-out: Cytochrome P450 (CYP1A1), CYP1A1 (gene 1543); experiment: LTEA_HepaRG_CYP1A1: Life Technologies and Expression Analysis (LTEA) Assay for Cytochrome P450 (CYP1A1) using HepaRG (AID 2283454); details: mRNA level, 48 h; actives raise or lower the signal
In short: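 CYP1A1 transcript levels measured by Fluidigm qRT-PCR against three housekeeping genes, 48 h after chemical dosing of human HepaRG cells (highest concentration 100 uM, half-log steps, 0.5% DMSO vehicle). Gain or loss of signal fitted relative to DMSO.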

[5] = read-out: CFLAR gene, CFLAR (gene 8837); experiment: LTEA_HepaRG_CFLAR: Life Technologies and Expression Analysis (LTEA) Assay for CFLAR gene using HepaRG (AID 2283455); details: mRNA level, 48 h; actives raise or lower the signal
In short: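 Transcript level by qRT-PCR (normalized to ACTB, GAPDH and POLR2A) after 48 h chemical exposure of HepaRG cells, top concentration 100 uM with half-log steps, 0.5% DMSO vehicle, duplicates; fitted bidirectionally against DMSO baseline.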

[6] = read-out: Forkhead box O1 (FOXO1), FOXO1 (gene 2308); experiment: LTEA_HepaRG_FOXO1: Life Technologies and Expression Analysis (LTEA) Assay for Forkhead box O1 (FOXO1) using HepaRG (AID 2283456); details: mRNA level, 48 h; actives raise or lower the signal
In short: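 FOXO1 transcript quantified by qRT-PCR after 48 h chemical exposure (top 100 uM, half-log steps, 0.5% DMSO) of HepaRG cells, housekeeping-normalized (ACTB/GAPDH/POLR2A). Changes fitted in both directions relative to vehicle.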

[7] = CEETOX_H295R_TESTO: CeeTox H295R High-throughput Steroidogenesis Assay for Testosterone (TESTO) (AID 2283457); details: actives raise or lower the signal
In short: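 Testosterone secreted into the medium over 48 h by H295R cells (maximum passage 10) was quantified by LC-MS/MS after MTBE extraction. Fitted in both directions against DMSO, with concentrations diluted until MTT viability was ≥70%.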

[8] = read-out: growth arrest and DNA damage 45 (GADD45A), GADD45A (gene 1647); experiment: LTEA_HepaRG_GADD45A: Life Technologies and Expression Analysis (LTEA) Assay for growth arrest and DNA damage 45 (GADD45A) using HepaRG (AID 2283458); details: mRNA level, 48 h; actives raise or lower the signal
In short: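 GADD45A expression was measured by TaqMan qRT-PCR against three housekeeping genes (ACTB, GAPDH, POLR2A) after 48 h treatment of HepaRG cells. Eight-point half-log series up to 100 uM in 0.5% DMSO, run in duplicate.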

[9] = read-out: Forkhead box O3 (FOXO3), FOXO3 (gene 2309); experiment: LTEA_HepaRG_FOXO3: Life Technologies and Expression Analysis (LTEA) Assay for Forkhead box O3 (FOXO3) using HepaRG (AID 2283459); details: mRNA level, 48 h; actives raise or lower the signal
In short: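 FOXO3 transcript measured by qRT-PCR (normalized to ACTB, GAPDH, POLR2A) after 48 h exposure of HepaRG cells in serum-free induction medium. Duplicates, eight half-log concentrations up to 100 uM, 0.5% DMSO; gain or loss fitted against DMSO.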

[10] = read-out: ABC Transporter (ABCB1), ABCB1 (gene 5243); experiment: LTEA_HepaRG_ABCB1: Life Technologies and Expression Analysis (LTEA) Assay for ABC Transporter (ABCB1) using HepaRG (AID 2283460); details: mRNA level, 48 h; actives raise or lower the signal
In short: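 ABCB1 transcript level measured by TaqMan qRT-PCR against three housekeeping genes after 48 h chemical exposure of differentiated HepaRG cells. Top concentration 100 uM, half-log steps, eight points, 0.5% DMSO vehicle; bidirectional fit relative to DMSO.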

[11] = read-out: growth arrest and DNA damage 45 (GADD45B), GADD45B (gene 4616); experiment: LTEA_HepaRG_GADD45B: Life Technologies and Expression Analysis (LTEA) Assay for growth arrest and DNA damage 45 (GADD45B) using HepaRG (AID 2283461); details: mRNA level, 48 h; actives raise or lower the signal
In short: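 Transcript level quantified by Fluidigm TaqMan qRT-PCR with three housekeeping genes for normalization, analyzed for up- or down-regulation against 0.5% DMSO. HepaRG cultures dosed 48 h at eight half-log concentrations up to 100 uM, duplicates.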

[12] = read-out: ABC Transporter (ABCC3), ABCC3 (gene 8714); experiment: LTEA_HepaRG_ABCC3: Life Technologies and Expression Analysis (LTEA) Assay for ABC Transporter (ABCC3) using HepaRG (AID 2283462); details: mRNA level, 48 h; actives raise or lower the signal
In short: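 Transcript level by TaqMan qRT-PCR, normalised to three housekeeping genes, fitted in both directions relative to vehicle. Chemicals tested in duplicate at eight half-log concentrations up to 100 uM for 48 h on HepaRG cells (0.5% DMSO).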

[13] = read-out: ABC Transporter (ABCB11), ABCB11 (gene 8647); experiment: LTEA_HepaRG_ABCB11: Life Technologies and Expression Analysis (LTEA) Assay for ABC Transporter (ABCB11) using HepaRG (AID 2283463); details: mRNA level, 48 h; actives raise or lower the signal
In short: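 ABCB11 transcript levels quantified by TaqMan qRT-PCR against three housekeeping genes after 48 h chemical exposure of HepaRG cultures. Concentrations up to 100 uM in half-log steps, 0.5% DMSO vehicle; both induction and suppression scored.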

[14] = read-out: ABC Transporter (ABCC2), ABCC2 (gene 1244); experiment: LTEA_HepaRG_ABCC2: Life Technologies and Expression Analysis (LTEA) Assay for ABC Transporter (ABCC2) using HepaRG (AID 2283464); details: mRNA level, 48 h; actives raise or lower the signal
In short: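 Endpoint is ABCC2 transcript level from qRT-PCR, normalized to three housekeeping genes and fitted bidirectionally relative to DMSO. Human HepaRG cells received test chemical for 48 h at up to 100 uM (8 points, half-log steps, 0.5% DMSO), duplicate wells.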

[15] = read-out: Broad substrate specificity ATP-binding cassette transporter ABCG2 (Homo sapiens) (UniProt Q9UNQ0); experiment: LTEA_HepaRG_ABCG2: Life Technologies and Expression Analysis (LTEA) Assay for ABC Transporter (ABCG2) using HepaRG (AID 2283465); details: mRNA level, 48 h; actives raise or lower the signal
In short: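 ABCG2 transcript was quantified by TaqMan qRT-PCR against three housekeeping genes in HepaRG cells. Cells were treated in duplicate for 48 h across an 8-point half-log series up to 100 uM, with 0.5% DMSO vehicle. Gain or loss versus DMSO was fit.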

[16] = read-out: ATP-citrate lyase (ACLY), ACLY (gene 47); experiment: LTEA_HepaRG_ACLY: Life Technologies and Expression Analysis (LTEA) Assay for ATP-citrate lyase (ACLY) using HepaRG (AID 2283466); details: mRNA level, 48 h; actives raise or lower the signal
In short: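 ACLY mRNA quantified by qRT-PCR on Fluidigm arrays against three housekeeping genes, after 48 h chemical treatment of HepaRG cells (top concentration 100 uM, half-log steps, 0.5% DMSO vehicle). Up- or down-regulation fitted relative to DMSO.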

[17] = read-out: Peroxisomal acyl-coenzyme A oxidase 1 (ACOX1) gene, ACOX1 (gene 51); experiment: LTEA_HepaRG_ACOX1: Life Technologies and Expression Analysis (LTEA) Assay for Peroxisomal acyl-coenzyme A oxidase 1 (ACOX1) gene using HepaRG (AID 2283467); details: mRNA level, 48 h; actives raise or lower the signal
In short: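 ACOX1 transcript levels were quantified by TaqMan qRT-PCR against three housekeeping genes after 48 h chemical exposure of differentiated human HepaRG cells. Exposure used eight half-log steps topping at 100 uM, 0.5% DMSO vehicle, in duplicate. Bidirectional curve fits were made relative to DMSO.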

[18] = read-out: Alkaline Phosphatase, Placental (ALPP) gene, ALPP (gene 250); experiment: LTEA_HepaRG_ALPP: Life Technologies and Expression Analysis (LTEA) Assay for Alkaline Phosphatase, Placental (ALPP) gene using HepaRG (AID 2283468); details: mRNA level, 48 h; actives raise or lower the signal;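 for AC50: differentiated human HepaRG liver cells in serum-free induction medium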
In short: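 ALPP transcript level, measured by qRT-PCR and normalized to three housekeeping genes (ACTB, GAPDH, POLR2A), after 48 h dosing of differentiated HepaRG in serum-free induction medium. Top concentration 100 uM with half-log dilutions (8 points, 0.5% DMSO, duplicates); bidirectional fitting relative to DMSO.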

[19] = read-out: Bcl-2 (BAD) gene, BAD (gene 572); experiment: LTEA_HepaRG_BAD: Life Technologies and Expression Analysis (LTEA) Assay for Bcl-2 (BAD) gene using HepaRG (AID 2283469); details: mRNA level, 48 h; actives raise or lower the signal
In short: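 Read-out: qRT-PCR of BAD mRNA, normalized to three housekeeping genes. Human HepaRG cultures got 48 h chemical exposure in 0.5% DMSO, duplicate eight-point half-log series topping at 100 uM. Gain or loss of signal fitted versus DMSO vehicle.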

Measured: AC50

Broad substrate specificity ATP-binding cassette transporter ABCG2 (Homo sapiens), sequence (Q9UNQ0 whole entry, looked up): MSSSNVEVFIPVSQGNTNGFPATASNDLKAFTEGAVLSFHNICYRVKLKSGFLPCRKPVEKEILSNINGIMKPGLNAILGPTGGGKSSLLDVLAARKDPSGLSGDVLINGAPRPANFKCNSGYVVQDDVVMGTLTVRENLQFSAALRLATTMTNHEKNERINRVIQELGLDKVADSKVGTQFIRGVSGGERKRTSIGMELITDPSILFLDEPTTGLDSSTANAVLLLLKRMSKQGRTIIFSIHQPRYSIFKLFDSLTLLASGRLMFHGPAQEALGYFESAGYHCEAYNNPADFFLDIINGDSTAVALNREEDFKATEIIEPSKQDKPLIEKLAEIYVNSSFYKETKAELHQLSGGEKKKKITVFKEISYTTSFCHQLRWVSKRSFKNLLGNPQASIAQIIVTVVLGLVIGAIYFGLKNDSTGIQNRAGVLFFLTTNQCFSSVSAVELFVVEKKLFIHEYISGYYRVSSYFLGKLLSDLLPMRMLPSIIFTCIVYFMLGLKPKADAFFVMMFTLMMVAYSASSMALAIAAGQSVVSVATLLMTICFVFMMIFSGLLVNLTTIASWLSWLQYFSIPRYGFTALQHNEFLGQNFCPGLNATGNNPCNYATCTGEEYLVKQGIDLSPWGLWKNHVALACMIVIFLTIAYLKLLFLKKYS

Cc1c(C)c2c(c(C)c1O)CCC(C)(COc1ccc(CC3SC(=O)NC3=O)cc1)O2 (configuration not stated)
active: [2] 50 µM | [3] 93 µM | [4] 27.5 µM | [8] 0.262 µM | [9] 88.4 µM | [11] 37.7 µM | [13] 15.8 µM | [14] 93.7 µM | [17] 97.6 µM | [18] 15.8 µM
inactive: [1] | [5] | [6] | [7] | [10] | [12] | [15] | [16] | [19]

CC(N)=O
active: [8] 0.256 µM
not listed: [7]
inactive: all other assays above

O=C(O)c1cccnc1
not listed: [7]
inactive: all other assays above

C=CCCCCCCCCCCCC
not listed: [7]
inactive: all other assays above

OCC(CO)n1cnc(-c2ccc(F)cc2)c1-c1ccnc(Oc2ccccc2)n1
active: [1] 20.1 µM | [4] 50 µM | [10] 20 µM | [14] 24.7 µM | [15] 16 µM
not listed: [7]
inactive: all other assays above

Cc1cn([C@H]2C=C[C@@H](CO)O2)c(=O)[nH]c1=O
active: [4] 69.4 µM
not listed: [7]
inactive: all other assays above

CCCCCCC(C=O)=Cc1ccccc1
not listed: [7]
inactive: all other assays above
